Test results reported in PubChem BioAssay (NCI).
Compounds without any hit were thinned out: in the full panel of roughly 79,000, 15% have a hit. The source made the active and inactive calls. No stated cut-off is given here; in the data, active means growth inhibition above about 70%; inactive means the rest.

Experiment: NCI Yeast Anticancer Drug Screen. Data for the cln2 rad14 strain (AID 165);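 further: 0% = growth equal to vehicle treated cultures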
Settings: S. cerevisiae cln2 rad14 strain, at 50.0 µM, hits give high values
How it was run: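 Readout is yeast growth inhibition versus vehicle-treated controls, using a strain with cln2 and rad14 alterations exposed to compound.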

Structure (SMILES) | growth inhibition
C/C(=N/NC(N)=O)c1ccc(C)o1 | -0.75% (inactive)
COc1ccccc1NC(N)=S | 3.25% (inactive)
N#CC1CCCC/C1=N/NC(N)=O (stereo not given) | -6.05% (inactive)
CCOc1ccccc1/C=C(\C#N)c1cccc(Cl)c1 | 13.8% (inactive)
COc1ccc(CN=CN/C(C#N)=C(\N)C#N)cc1OC | 6.55% (inactive)
c1ccc2c(c1)ccc1c3ccccc3ncc21 | 35.5% (inactive)
Cc1ccc(N=Nc2c(C)nn(-c3ccccc3)c2C)c(Br)c1 | 4.1% (inactive)
COc1cc2c(c3c1c(=O)c1ccccc1n3C)C=CC1(CCCCC1)O2 | 86.5% (active)
Cc1ccc(C(C#N)c2ccc(N)cc2)cc1 (stereo not given) | 17.1% (inactive)
O=C1Nc2ccccc2/C1=N/N=P(c1ccccc1)(c1ccccc1)c1ccccc1 | 2.4% (inactive)
Nc1ncnc2c1nnn2CC(O)CO (stereo not given) | -25.5% (inactive)
COC1(OC)C2(Cl)C(Cl)=C(Cl)C1(Cl)C1CCCCCC12 (stereo not given) | -60.7% (inactive)
Cn1nc2ccccc2cc1=O | 14.2% (inactive)
CC(=O)N(C(C)=O)C1=C(c2ccccc2)C(=O)c2ccccc21 | -0.75% (inactive)
CCNC(=O)OC1C=CS(=O)(=O)C1 (stereo not given) | -5.55% (inactive)
O=c1c2[nH]cnc2n(-c2ccccc2)c(=S)n1-c1ccccc1 | -6.55% (inactive)
O=C(NCN1CCOCC1)Nc1ccccc1 | -24.2% (inactive)
N#Cc1ccccc1OCCCCCCCCCCOc1ccccc1C#N | 31.4% (inactive)
Cc1ccc(Nc2ccc(O)c3c2C(=O)c2ccccc2C3=O)cc1 | -29.6% (inactive)
CC(=O)Nc1ccccc1NC1CC(C)N(c2ccccc2)N1C(C)=O (stereo not given) | -11.5% (inactive)

Structure (SMILES) | growth inhibition
O=C(O)c1ccc(NC(=S)Nc2ccc(C(=O)O)cc2)cc1 | -7.4% (inactive)
Cc1ccc2[nH]c(=S)n(CCc3ccccc3)c(=O)c2c1 | 6.85% (inactive)
CC(CCc1ccccc1)N(C)C(=O)CNC(=O)CN1C(=O)c2ccccc2C1=O (stereo not given) | -1.25% (inactive)
CC(=O)OC1CCC2(C)C(CCC3C2CCC2(C)C(C(C)C(=O)O)CCC32)C1 (stereo not given) | 10.8% (inactive)
Nc1ccc(C(=O)Nc2ccc3c(O)cc(S(=O)(=O)O)cc3c2)cc1 | -6.5% (inactive)
O=C1N(CC2CO2)CCN1CC1CO1 (stereo not given) | -5.15% (inactive)
CCN(CC)C1Oc2cc3c(cc2C(c2cc(OC)c(O)c(OC)c2)C1C)OCO3 (stereo not given) | 3.35% (inactive)
COC1(OC)CC2C(=O)N(Cc3ccccc3)C1C=C2S(=O)(=O)c1ccccc1 (stereo not given) | -47.5% (inactive)
CSC(=S)Nc1cc(C)cc(C)n1 | 38% (inactive)
O=C(NC(=O)c1ccccc1[N+](=O)[O-])Nc1ccc(Oc2ncc(Cl)cn2)c(C(F)(F)F)c1 | -17.1% (inactive)
CC(CO)(CO)[N+](=O)[O-] | -46.5% (inactive)
CCOC(=O)C1CC1c1ccccc1 (stereo not given) | -8.65% (inactive)
COC(=O)CCC(=O)CN1C(=O)c2ccccc2C1=O | 11.5% (inactive)
CN(Cc1ccccc1)C(=O)c1ccc(C(=O)N(C)Cc2ccccc2)cc1 | -3.95% (inactive)
ClCCOC(c1ccc(Cl)cc1)c1ccc(Cl)cc1 | -12.9% (inactive)
COc1cc2c(cc1O)C(=O)CCCC2 | -2.25% (inactive)
COc1ccc(N(N=Nc2ccccc2)C(C)=O)cc1 | -4.75% (inactive)
CN1C(=O)CNS1(=O)=O | -11.1% (inactive)
Nc1nnc2nc(CC(=O)Cc3ccccc3)c(CC(=O)Cc3ccccc3)nn12 | -17.9% (inactive)
Cc1cc(C)cc(C(C)C)c1 | 5.95% (inactive)

Experiment: NCI Yeast Anticancer Drug Screen. Data for the bub3 strain (AID 167)
Settings: S. cerevisiae bub3 mutant strain, at 50.0 µM, hits give high values
How it was run: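 Growth of a checkpoint-deficient yeast mutant is measured after compound exposure. Values represent inhibition relative to vehicle.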

Structure (SMILES) | growth inhibition
C/C(=N/NC(N)=O)c1ccc(C)o1 | 1.55% (inactive)
COc1ccccc1NC(N)=S | -4% (inactive)
N#CC1CCCC/C1=N/NC(N)=O (stereo not given) | -6.65% (inactive)
CCOc1ccccc1/C=C(\C#N)c1cccc(Cl)c1 | 19.5% (inactive)
COc1ccc(CN=CN/C(C#N)=C(\N)C#N)cc1OC | 4.35% (inactive)
c1ccc2c(c1)ccc1c3ccccc3ncc21 | 0.75% (inactive)
Cc1ccc(N=Nc2c(C)nn(-c3ccccc3)c2C)c(Br)c1 | 18.9% (inactive)
COc1cc2c(c3c1c(=O)c1ccccc1n3C)C=CC1(CCCCC1)O2 | 87.5% (active)
Cc1ccc(C(C#N)c2ccc(N)cc2)cc1 (stereo not given) | 20.2% (inactive)
O=C1Nc2ccccc2/C1=N/N=P(c1ccccc1)(c1ccccc1)c1ccccc1 | -5.8% (inactive)
Nc1ncnc2c1nnn2CC(O)CO (stereo not given) | -2.9% (inactive)
COC1(OC)C2(Cl)C(Cl)=C(Cl)C1(Cl)C1CCCCCC12 (stereo not given) | -8.4% (inactive)
Cn1nc2ccccc2cc1=O | 10.8% (inactive)
CC(=O)N(C(C)=O)C1=C(c2ccccc2)C(=O)c2ccccc21 | -2.95% (inactive)
CCNC(=O)OC1C=CS(=O)(=O)C1 (stereo not given) | 7.95% (inactive)
O=c1c2[nH]cnc2n(-c2ccccc2)c(=S)n1-c1ccccc1 | -26.9% (inactive)
O=C(NCN1CCOCC1)Nc1ccccc1 | -6.55% (inactive)
N#Cc1ccccc1OCCCCCCCCCCOc1ccccc1C#N | -1% (inactive)
Cc1ccc(Nc2ccc(O)c3c2C(=O)c2ccccc2C3=O)cc1 | 16.1% (inactive)
CC(=O)Nc1ccccc1NC1CC(C)N(c2ccccc2)N1C(C)=O (stereo not given) | -34.4% (inactive)

Structure (SMILES) | growth inhibition
O=C(O)c1ccc(NC(=S)Nc2ccc(C(=O)O)cc2)cc1 | -6.15% (inactive)
Cc1ccc2[nH]c(=S)n(CCc3ccccc3)c(=O)c2c1 | 10.4% (inactive)
CC(CCc1ccccc1)N(C)C(=O)CNC(=O)CN1C(=O)c2ccccc2C1=O (stereo not given) | -15.1% (inactive)
CC(=O)OC1CCC2(C)C(CCC3C2CCC2(C)C(C(C)C(=O)O)CCC32)C1 (stereo not given) | -3.6% (inactive)
Nc1ccc(C(=O)Nc2ccc3c(O)cc(S(=O)(=O)O)cc3c2)cc1 | -10.5% (inactive)
O=C1N(CC2CO2)CCN1CC1CO1 (stereo not given) | -20.4% (inactive)
CCN(CC)C1Oc2cc3c(cc2C(c2cc(OC)c(O)c(OC)c2)C1C)OCO3 (stereo not given) | -7.1% (inactive)
COC1(OC)CC2C(=O)N(Cc3ccccc3)C1C=C2S(=O)(=O)c1ccccc1 (stereo not given) | 1.55% (inactive)
CSC(=S)Nc1cc(C)cc(C)n1 | 42.8% (inactive)
O=C(NC(=O)c1ccccc1[N+](=O)[O-])Nc1ccc(Oc2ncc(Cl)cn2)c(C(F)(F)F)c1 | 0.5% (inactive)
CC(CO)(CO)[N+](=O)[O-] | 6.25% (inactive)
CCOC(=O)C1CC1c1ccccc1 (stereo not given) | -3.6% (inactive)
COC(=O)CCC(=O)CN1C(=O)c2ccccc2C1=O | 14.1% (inactive)
CN(Cc1ccccc1)C(=O)c1ccc(C(=O)N(C)Cc2ccccc2)cc1 | 35.1% (inactive)
ClCCOC(c1ccc(Cl)cc1)c1ccc(Cl)cc1 | 0.45% (inactive)
COc1cc2c(cc1O)C(=O)CCCC2 | 14.1% (inactive)
COc1ccc(N(N=Nc2ccccc2)C(C)=O)cc1 | -16.7% (inactive)
CN1C(=O)CNS1(=O)=O | 4.6% (inactive)
Nc1nnc2nc(CC(=O)Cc3ccccc3)c(CC(=O)Cc3ccccc3)nn12 | 10.7% (inactive)
Cc1cc(C)cc(C(C)C)c1 | -11.6% (inactive)
